# Out of some 310,000 compounds screened, about 1,200 (0.39%) were called active. Only a sample is shown. Measured potencies and affinities stand elsewhere. A number with no mark means an inactive call. No rule for the calls is given here.
# Target: Large T antigen (Simian virus 40) (UniProt P03070)
# Assay: TAg ATPase/helicase activity blockers – biochemical (AID 1903)
# Details: SV40 large T antigen ATPase/helicase inhibition assay; at 20 µM; stronger effect = higher value
# Chain of Large T antigen (Simian virus 40) (P03070 whole entry, looked up): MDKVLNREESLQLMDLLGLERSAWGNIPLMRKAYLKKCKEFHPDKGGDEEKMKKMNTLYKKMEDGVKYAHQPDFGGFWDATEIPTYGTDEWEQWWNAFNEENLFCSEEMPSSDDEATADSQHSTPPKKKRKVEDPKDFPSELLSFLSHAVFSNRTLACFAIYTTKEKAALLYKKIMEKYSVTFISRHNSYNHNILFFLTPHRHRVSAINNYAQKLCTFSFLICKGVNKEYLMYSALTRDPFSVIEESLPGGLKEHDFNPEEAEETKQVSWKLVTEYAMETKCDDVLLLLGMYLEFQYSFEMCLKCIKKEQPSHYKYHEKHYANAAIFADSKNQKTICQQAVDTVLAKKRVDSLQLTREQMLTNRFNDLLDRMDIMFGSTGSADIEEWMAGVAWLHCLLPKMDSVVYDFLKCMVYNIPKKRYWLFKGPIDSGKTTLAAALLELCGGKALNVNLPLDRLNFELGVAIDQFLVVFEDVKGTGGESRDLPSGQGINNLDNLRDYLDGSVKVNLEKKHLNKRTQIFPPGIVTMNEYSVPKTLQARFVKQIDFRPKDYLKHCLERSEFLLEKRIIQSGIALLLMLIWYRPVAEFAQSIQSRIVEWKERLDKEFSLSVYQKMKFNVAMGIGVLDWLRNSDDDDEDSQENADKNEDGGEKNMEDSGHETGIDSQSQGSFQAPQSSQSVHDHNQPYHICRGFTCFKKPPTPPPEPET
row,SMILES,inhibition [%]
1,COc1cc2[nH]c(-c3cccc(F)c3)cc(=O)c2cc1OC,16.1
2,CN(CC(=O)Nc1ccc(S(N)(=O)=O)cc1)Cc1ccccc1F,4.84
3,COc1ccc(/C=N/NC(=O)C2COc3ccccc3O2)cc1OC (stereo unspecified),-1.14
4,COc1ccc(/C=N/NC(=O)c2cccc([N+](=O)[O-])c2)cc1O,29.7
5,COc1cc(/C=N/NC(=O)c2ccccc2O)ccc1OCC(=O)Nc1ccccc1,13.3
6,COc1ccc(/C=N/NC(=O)c2cnccn2)cc1O,26.2
7,COc1cc(/C=N/NC(=O)c2cnccn2)cc(OC)c1OC,-1.61
8,COc1cc(/C=N\NC(=O)C2COc3ccccc3O2)cc(OC)c1O (stereo unspecified),37.5
9,COc1ccc(/C=N/NC(=O)c2cccc([N+](=O)[O-])c2)cc1OC,22.1
10,O=C(CC1SC(=O)NC1=O)Oc1ccc(/C=N/NC(=O)c2ccccc2O)cc1 (stereo unspecified),48.3
11,N#CCc1c(C#N)c(N)nc(N2CCOCC2)c1C#N,5.53
12,CN(Cc1ccccc1)S(=O)(=O)c1ccc(NC(=O)c2ccccc2C(=O)O)cc1,4.64
13,Cc1ccc(Cn2cnc3sc4c(c3c2=O)CCC4)c(C)c1,9.2
14,O=C(N/N=C\C=C\c1ccc2c(c1)OCO2)C1COc2cc3ccccc3cc2O1 (stereo unspecified),7.25
15,COc1ccc(C(=O)Nc2cc(C)on2)cc1OC,4.7
16,O=C(O)c1sccc1Oc1ccc(NS(=O)(=O)c2ccccc2)cc1,9.58
17,O=C(OCc1nc2ccccc2[n+]([O-])c1C(=O)c1ccccc1)c1cccs1,8.13
18,COc1cc(/C=N/N(c2ccccc2)c2ccccc2)ccc1O,18.7
19,COc1cc(C(=O)N/N=C/c2ccc(OC(=O)c3ccccc3)c(OC)c2)ccc1O,23.2
20,COc1cc(/C=N/NC(=O)c2cc(C3CC3)[nH]n2)cc(OC)c1OC,8.67
21,CCOc1cc(/C=N/NC(=O)c2c(-c3ccccc3)noc2C)ccc1O,34.1
22,CCOc1ccc(/C=N/N(C)c2ccccc2)cc1OC,3.32
23,COc1cc(/C=N/NC(=O)c2c(-c3ccccc3)noc2C)cc(OC)c1OC,0.27
24,COc1cc(/C=N/NC(=O)c2cc[n+]([O-])cc2)ccc1O,27.9
25,COc1ccc(/C=N/NC(=O)c2cc(C3CC3)[nH]n2)cc1OC,11.7
26,Cc1c(NS(=O)(=O)c2ccc(Br)s2)c(=O)n(-c2ccccc2)n1C,3.2

# Reference: PubChem BioAssay AID1903 (Southern Research Specialized Biocontainment Screening …, 2009)
